The source of these data is PubChem BioAssay AID376 (PDSP, 2006).

Molecules are shown by their SMILES. The whole screen tested about 2,000 compounds, of which about 250 (12%) were called active. No stated cut-off is given here; in the data, active means hERG blockade below about -20% or above about 20%; inactive means in between. Many of the other results were omitted from the sample, so actives are more common in it than they were.

In the assay the target is Voltage-gated inwardly rectifying potassium channel KCNH2 (Homo sapiens) (UniProt Q12809). Nature of the assay: modulators of KCNH2 ion channel function, cellular (AID 376).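 Further: 0% = buffer alone and 100% = reference blocker.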 The settings on record: hERG-expressing cells, channel activity single-concentration screen; concentration not given here.
Chain of Voltage-gated inwardly rectifying potassium channel KCNH2 (Homo sapiens) (Q12809 whole entry, looked up): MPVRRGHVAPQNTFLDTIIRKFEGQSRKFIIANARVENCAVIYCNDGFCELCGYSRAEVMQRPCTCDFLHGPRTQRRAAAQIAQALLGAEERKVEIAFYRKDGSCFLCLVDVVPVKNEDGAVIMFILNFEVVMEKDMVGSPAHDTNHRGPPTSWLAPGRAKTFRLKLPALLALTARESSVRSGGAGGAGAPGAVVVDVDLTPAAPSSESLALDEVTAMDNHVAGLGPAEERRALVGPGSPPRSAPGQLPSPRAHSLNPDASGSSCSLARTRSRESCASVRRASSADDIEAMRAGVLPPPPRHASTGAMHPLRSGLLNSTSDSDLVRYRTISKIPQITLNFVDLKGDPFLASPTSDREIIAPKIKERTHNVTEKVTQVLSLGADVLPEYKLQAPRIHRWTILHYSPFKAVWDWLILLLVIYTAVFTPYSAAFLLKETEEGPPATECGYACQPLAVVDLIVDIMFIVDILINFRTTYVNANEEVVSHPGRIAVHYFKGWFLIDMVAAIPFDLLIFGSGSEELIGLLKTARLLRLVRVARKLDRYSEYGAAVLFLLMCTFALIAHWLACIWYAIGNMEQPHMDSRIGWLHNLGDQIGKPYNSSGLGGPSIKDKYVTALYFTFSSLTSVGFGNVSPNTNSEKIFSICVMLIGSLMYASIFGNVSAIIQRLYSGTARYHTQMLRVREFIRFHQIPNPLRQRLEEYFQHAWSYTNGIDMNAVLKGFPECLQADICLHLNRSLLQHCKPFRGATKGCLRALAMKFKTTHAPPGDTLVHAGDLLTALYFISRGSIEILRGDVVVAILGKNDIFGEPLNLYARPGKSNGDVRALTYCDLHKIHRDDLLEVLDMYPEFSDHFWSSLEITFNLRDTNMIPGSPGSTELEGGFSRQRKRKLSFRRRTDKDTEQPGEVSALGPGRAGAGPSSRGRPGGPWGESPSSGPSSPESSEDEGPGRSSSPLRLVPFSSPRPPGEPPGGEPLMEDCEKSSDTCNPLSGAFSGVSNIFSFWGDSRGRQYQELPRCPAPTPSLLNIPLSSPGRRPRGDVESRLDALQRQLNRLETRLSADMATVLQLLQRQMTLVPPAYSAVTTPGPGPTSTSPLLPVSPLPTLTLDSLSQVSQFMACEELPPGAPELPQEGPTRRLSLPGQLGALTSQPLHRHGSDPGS
In the case of `O=C(O)C(Cc1ccc([N+](=O)[O-])cc1)=NO`, the hERG blockade is 0.35% (inactive).
With `CC(=O)C1(N=Nc2ccc(S(N)(=O)=O)cc2)CCOC1=O` (centres undefined), the hERG blockade was -10.6% (inactive).
Consider `Nc1n[nH]c2ccccc12`, for which the hERG blockade was 0.624% (inactive).
As to `O=C(O)c1ccccc1C1c2ccccc2Oc2ccccc21`, the hERG blockade is 12.2% (inactive).
`CN(C)c1ccc(C(=C2C=CC(=[N+](C)C)C=C2)c2c(O)c(S(=O)(=O)[O-])cc3cc(S(=O)(=O)O)ccc23)cc1`: the hERG blockade is 8.17% (inactive).
Next, `NC(=O)N=C(N)NC(=O)c1ccccc1`: -1.06% (inactive); `CC(C)N(CC(=O)O)CC(=O)O`: 7.91% (inactive); `Nc1nc2c(ncn2C2C=CC(CO)C2)c(=O)[nH]1` (centres undefined): 1.77% (inactive).
Take `O=[N+]([O-])c1ccc(NN=C2c3ccccc3Cc3ccccc32)c([N+](=O)[O-])c1`: the hERG blockade was 8.87% (inactive).
As for `O=C(O)CCC(C(=O)O)N1C(=O)C2C3CCC(C3)C2C1=O` (centres undefined), the hERG blockade was 7.54% (inactive).
Next, `c1ccc2c(c1)-c1nc3ccccc3cc1C2N1CCOCC1` (centres undefined): -9.86% (inactive); `CC1=C(CCC(C)CO)OC2CC3C4CCC5CC(O)CCC5(C)C4CC(=O)C3(C)C12` (centres undefined): -6.35% (inactive); `CC1(C)SC2C(NC(=O)Cc3ccccc3)C(=O)N2C1C(=O)O` (centres undefined): 1.04% (inactive).
Turning to `c1ccc(C(CCN2CCCC2)c2ccccn2)cc1` (centres undefined), the hERG blockade was 3.48% (inactive).
Next, `CC(C)NCCC(O)c1cc2ccccc2o1` (centres undefined): 7.89% (inactive); `COc1ccc2c(c1)CN(C(C)C1CCC3C4CCC5CC(O)CCC5(C)C4CCC31C)CO2` (centres undefined): 51.3% (active).
Under `O=C(O)c1ccc(C(=O)O)c(C(=O)Nc2ccc3c(c2)Cc2ccccc2-3)c1` stands -3.35% (inactive); under `Cc1cc(C(=O)CSC(=S)SC(C)(C)C)ccc1Cl`, 8.12% (inactive); under `NC(=O)NC(=O)C1CCCCC1C(=O)O` (centres undefined), -24.9% (active).
As to `CC(C)(N)C(=O)NC1C(=O)N2C1SC(C)(C)C2C(=O)O` (centres undefined), the hERG blockade was -3.34% (inactive).
For the compound `COc1cccc2c1C(CO)N1C(C#N)C3CC(C(=O)O)C(C1C2)N3C` (centres undefined), the hERG blockade is -24.5% (active).
Regarding `NC(N)=Nc1ccc(-c2ccc(N=C(N)N)cc2)cc1`, the hERG blockade was -0.0188% (inactive).
As to `CC1=CC(C2C(=NO)C=C(C)CC2(C)C)C(O)C(C)(C)C1` (centres undefined), the hERG blockade was 2.54% (inactive).
In the case of `CN1CCCN(C)C1c1cc([N+](=O)[O-])ccc1O`, the hERG blockade is 11.9% (inactive).
For `CN(C)CCCNc1ncnc2nc[nH]c12`, the hERG blockade was 3.18% (inactive).
As to `Clc1ccc2c(NC3CCC(N4CCCCC4)CC3)ccnc2c1` (centres undefined), the hERG blockade is 53.4% (active).
`N#CC(N=Nc1ccccc1C(=O)O)C(N)=O` (centres undefined): the hERG blockade is -0.342% (inactive).
Under `CC1(C)N=C(N)N=C(N)N1c1cccc(OCc2cccc([N+](=O)[O-])c2)c1` stands -1.1% (inactive); under `Cc1ccc(S(=O)(=O)Oc2cc(N)c3c(n2)CCC3)cc1`, -21.4% (active).
Under `Cc1c2cnccc2c(C)c2c1c1ccccc1n2CCOC(=O)c1ccccc1` stands 17.4% (inactive); under `CC1(C)N=C(N)N=C(N)N1c1cccc(OCc2cccc(N)c2)c1`, 4.96% (inactive).
Turning to `CC(=O)Nc1ccc(Cc2ccc3[nH]c(=O)cc(C)c3c2)cc1`, the hERG blockade was 0.318% (inactive).
As for `O=c1[nH][nH]c(=S)c(=O)[nH]1`, the hERG blockade was 4.97% (inactive).
On to `Cc1[nH]c2c(C)ccc(C)c2c1CC(=O)O`, for which the hERG blockade is -7.4% (inactive).
As for `COC(=O)C1C(O)CCC2CN3CCc4c([nH]c5ccccc45)C3CC21` (centres undefined), the hERG blockade was 42.5% (active).
For the compound `C[N+](C)([O-])Cc1cc(-c2ccccc2)ccc1O`, the hERG blockade is -15.8% (inactive).
As to `O=C(O)c1ccc(C(=O)O)c2c(C(=O)O)ccc(C(=O)O)c12`, the hERG blockade is -5.21% (inactive).
With `CN(C)CCCN1c2ccc3ccccc3c2Sc2cccc(Cl)c21`, the hERG blockade was 30.4% (active).
For `N=C(N)SCc1cccc2c(=O)cc(-c3ccccc3)oc12`, the hERG blockade was 44.3% (active).
Consider `CC1=NC(C)(COC(=O)C2(C)NC(C)(CO)CO2)COC1=O` (centres undefined), for which the hERG blockade is -5.89% (inactive).
For `N=c1nc(N)nc(N)n1-c1ccc(S(N)(=O)=O)cc1`, the hERG blockade was -2.11% (inactive).
Consider `O=C(O)CCc1nc(-c2ccccc2-n2cccc2)no1`, for which the hERG blockade is 5.65% (inactive).
Take `CN(C)CCCN1c2ccccc2C(C)(C)c2ccccc21`: the hERG blockade was 34.9% (active).
As for `CC12CC(=O)C3C(CCC4=CC(=O)CCC43C)C1CC=C2CC(=O)O` (centres undefined), the hERG blockade is -16.4% (inactive).
As to `CC(SCc1ccccc1)C(=O)O` (centres undefined), the hERG blockade was 3.31% (inactive).
Under `O=C=Nc1ccc(Cc2ccc(N=C=O)cc2)cc1` (tested in a mixture with another compound) stands 20% (active).
Turning to `O=C(O)C1C2C=CC(O2)C1C(=O)NCc1cccnc1` (centres undefined), the hERG blockade was 5.66% (inactive).
Turning to `NC(=O)CC(N)c1nn[nH]n1` (centres undefined), the hERG blockade was -2.74% (inactive).
Take `Cc1ccc(S(=O)(=O)Oc2cc(S(=O)(=O)O)cc3cc(S(=O)(=O)O)cc(N)c23)cc1`: the hERG blockade is 11.5% (inactive).
Under `CC(=O)C(C)CCOC1(C)OCCC1C` (centres undefined) stands -22.8% (active).
Turning to `CSC12C(=O)CC3(C)C(CCC3(O)C(=O)CO)C1CCC1=CC(=O)CCC12C` (centres undefined), the hERG blockade is 3.28% (inactive).
In the case of `CC(C)c1cc(CN(C)C)c(O)c(C(C)(C)C)c1`, the hERG blockade was 13.4% (inactive).
Under `Nc1c(S(=O)(=O)O)cc(S(=O)(=O)O)c2ccc(N=Nc3ccccc3)c(O)c12` stands 11.9% (inactive).
Next, `CN(C)CCCN1CCC2(CCC(C(C)(C)C)CC2)CC1`: 11.2% (inactive); `CC(=O)NC(Cc1ccc(O)cc1)C(=O)O` (centres undefined): -8.5% (inactive); `Nc1cc2c(nc3c4ccccc4c(N)cc3[n+]2-c2cccc3ccccc23)c2ccccc12` (tested in a mixture with another compound): 51.9% (active).
For `CC1CC2C3CCC4=CC(=O)C=CC4(C)C3(F)C(O)CC2(C)C1(O)C(=O)COP(=O)(O)O` (centres undefined), the hERG blockade is -1.33% (inactive).
Consider `Nc1nc(-c2cc(-c3cccc4ccccc34)nc(N)n2)cc(-c2cccc3ccccc23)n1`, for which the hERG blockade is 3.59% (inactive).
With `[N-]=[N+]=Nc1ccccc1-c1ccccc1[N+](=O)[O-]`, the hERG blockade was -19.7% (inactive).
For the compound `NCC1OC(n2cnc3c(N)ncnc32)CC1O` (centres undefined), the hERG blockade is -23.5% (active).
Under `CC(C)=CCNc1ncnc2nc[nH]c12` stands -6.5% (inactive); under `NCCNS(=O)(=O)c1ccc(N)cc1`, 2.62% (inactive).
With `Clc1ccccc1NN(Cc1ccncc1)c1ccccc1Cl`, the hERG blockade was 9.21% (inactive).
`CS(=O)(=O)N(CC(=O)O)Cc1ccccc1`: the hERG blockade is 12.2% (inactive).
On to `CC(C)c1ccc(C(C(=O)O)=C(O)C(=O)O)cc1`, for which the hERG blockade was 6.01% (inactive).
Regarding `O=c1oc2ccccc2c(O)c1C=Nc1nc(-c2ccc(O)c(O)c2)cs1`, the hERG blockade was -3.45% (inactive).
With `CN(CC(=O)O)Cc1oc(CO)cc(=O)c1O`, the hERG blockade is -29.8% (active).
As for `NC(CC1=CS(=O)(=O)c2ccc(Cl)cc21)C(=O)O` (centres undefined), the hERG blockade is 0.214% (inactive).
Next, `Cc1cc2cc3c(=O)[nH]c(=O)[nH]c3nc2cc1C`: -26% (active).
`CCOC(=O)C1=C(C)NC(=O)NC1c1coc2cc(C)cc(C)c2c1=O` (centres undefined): the hERG blockade is -8.18% (inactive).
On to `CCOc1ccccc1C=C(C#N)C(N)=O`, for which the hERG blockade was -12.6% (inactive).
As to `CC(CCC(=O)O)(c1ccc(O)cc1)c1ccc(O)cc1`, the hERG blockade is 4.36% (inactive).
With `CC1CCCC=CC2CC(OC(=O)CN(C)C)CC2C(O)C=CC(=O)O1` (centres undefined), the hERG blockade is -21.9% (active).
As for `Cc1cc(Nc2ccc(N=Nc3ccc(O)c4ncccc34)cc2)nc(C)n1`, the hERG blockade is 7.41% (inactive).
For `NC(=O)SCC(=O)Nc1ccc2ncccc2c1`, the hERG blockade was 8.17% (inactive).
As to `COc1cccc(CSCC(=O)O)c1`, the hERG blockade was 3.08% (inactive).
On to `CC(C)(C)c1ccc(NS(=O)(=O)c2ccc(N)cc2)cc1`, for which the hERG blockade was -2.98% (inactive).
As to `CC(=O)OC1CCC2(C)C(=CCC3C2CCC2(C)C(c4cc(C(F)(F)F)n(C(C)=O)n4)CCC32)C1` (centres undefined), the hERG blockade is 20.6% (active).
Next, `CN1CCCC1c1cccnc1.O=C(O)c1ccccc1O.O=C([OH2+])c1ccccc1O.O=C([OH2+])c1ccccc1O.O=C([OH2+])c1ccccc1O.[Mn+2]` (centres undefined): 15.5% (inactive); `O=C(O)C(Cc1cc(I)c(O)c(I)c1)C1CCCCC1` (centres undefined): 35.2% (active); `CC(=O)C(C(c1ccccc1)N1CCOCC1)N1CCOCC1` (centres undefined): -3.85% (inactive).
Consider `CN1CCN(CC(=O)N2c3ccccc3Sc3cc4ccccc4cc32)CC1`, for which the hERG blockade was 52.7% (active).
For the compound `CCN(CC)COC(=S)S`, the hERG blockade was -4.52% (inactive).
Consider `COc1ccc(CC(O)CN2CCOCC2)cc1` (centres undefined), for which the hERG blockade was -3.36% (inactive).
Next, `O=C(O)c1cncc(C(=O)O)c1`: 3.7% (inactive).
Next, `CC(O)(CNS(=O)(=O)c1ccccc1)c1ccccc1` (centres undefined): -5.67% (inactive).
`O=c1ccc(-c2ccccc2)n[nH]1`: the hERG blockade was 17.2% (inactive).
With `CC(C)=CCc1c2c(c3occ(-c4ccc(O)c(O)c4)c(=O)c3c1O)C=CC(C)(C)O2`, the hERG blockade is 6.29% (inactive).
Regarding `Cn1c(=O)c2c(nc(C(=N)SCC(=O)O)n2C)n(C)c1=O`, the hERG blockade was 13.2% (inactive).
For the compound `ClC(Cl)(Cl)C(N1CCN(c2ccccc2)CC1)N1CCN(c2ccccc2)CC1`, the hERG blockade was 3.84% (inactive).
Take `CC(=NNS(=O)(=O)c1ccc(C)cc1)P(=O)(O)O`: the hERG blockade was 15.5% (inactive).
As for `Oc1c(C(Nc2ccccn2)c2ccccc2)ccc2cccnc12` (centres undefined), the hERG blockade is 12.1% (inactive).
For the compound `OCC1OC(N2CCN(C3OC(CO)C(O)C(O)C3O)CC2)C(O)C(O)C1O` (centres undefined), the hERG blockade was -5.49% (inactive).
Consider `O=C(O)C1C2C=CC(O2)C1C(=O)NCc1ccncc1` (centres undefined), for which the hERG blockade was -11% (inactive).
On to `Cc1nc2cccc([N+](=O)[O-])c2n1CCCN(C)C`, for which the hERG blockade was 3.79% (inactive).
Regarding `CN(C)CCCSc1nc2ccccc2[nH]1`, the hERG blockade is -13.7% (inactive).
Turning to `O=[N+]([O-])c1ccc(Cl)c(CNc2ncnc3c2ncn3C2CCCCO2)c1` (centres undefined), the hERG blockade was 7.11% (inactive).
Regarding `COc1cc2c3cc1Oc1c(OC)c(OC)cc4c1C(Cc1ccc(O)c(c1)Oc1ccc(cc1)CC3N(C)CC2)CN(C)C4` (centres undefined), the hERG blockade is 37.9% (active).
For the compound `O=C(O)c1c(-c2c3ccc(=O)cc-3oc3cc(O)ccc23)cc2ccccc2c1-c1ccccc1`, the hERG blockade is 11.7% (inactive).
